Bioassay records as filed in PubChem BioAssay.
PAD4 FP inh: blocks human protein arginine deiminase 4; recombinant PAD4, RCA probe fluorescence polarization; inhibition, % at 6.36 µM; actives 0.41% (n = 330,000); AID 485272;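 active = percent inhibition above a cutoff equal to the mean of all tested compounds plus 3 SD, cut at about 15% in these data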;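 note: 0% = PAD4 with RCA probe and DMSO and 100% = probe without PAD4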
GSTO1 counter: GSTO1 inhibition, counter-screen for RBBP9 inhibitors | recombinant GSTO1, activity-based probe fluorescence polarization | inhibition, % at 5.96 µM | actives 1.1% (n = 300,000) | AID 1974;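 active = inhibition above the campaign mean inhibition plus 3 SD, cut at about 35% in these data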;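 note: 0% = GSTO1-1 with DMSO and 100% = wells lacking GSTO1-1 enzyme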
Target sequence (P78417 whole entry, looked up): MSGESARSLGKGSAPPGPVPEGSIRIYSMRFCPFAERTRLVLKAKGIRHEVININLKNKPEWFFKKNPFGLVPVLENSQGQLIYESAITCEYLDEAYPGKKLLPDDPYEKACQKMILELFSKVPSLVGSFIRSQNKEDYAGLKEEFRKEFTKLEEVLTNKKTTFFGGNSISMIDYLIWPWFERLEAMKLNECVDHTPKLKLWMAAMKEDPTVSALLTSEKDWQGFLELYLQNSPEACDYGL
Fam108B counter: blocks mouse Fam108B hydrolase in RBBP9 counter-screen; recombinant Fam108B, FP-Rh probe fluorescence polarization; inhibition, % at 9.51 µM; actives 0.33% (n = 300,000);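 active = inhibition above the screen mean inhibition plus 3 SD, computed separately per campaign, cut at about 18% in these data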;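 note: inhibitors lower polarization as less probe binds the enzyme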
PME-1 inh: PME-1 (human) inhibition; recombinant PME-1, FP-Rh probe fluorescence polarization; actives 0.53% (n = 320,000); inhibition, % at 5.9 µM; Q9Y570;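 active = inhibition above the campaign mean of all compounds plus 3 SD, cut at about 26% in these data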;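 note: competitive labeling of PME-1 active site by serine hydrolase directed probe; 0% = PME-1 with DMSO and 100% = wells lacking PME-1 enzyme; inhibitors block probe labeling so polarization falls and inhibition rises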
LYPLA2 counter: LYPLA2 (human) inhibition in PME1 counter-screen | O95372 | recombinant LYPLA2, FP-Rh probe fluorescence polarization | inhibition, % at 5.9 µM | actives 0.38% (n = 320,000) | AID 2177;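 active = inhibition above the screen-wide mean plus 3 SD, limit set per campaign, cut at about 26% in these data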;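 note: 0% = LYPLA2 with DMSO and 100% = wells lacking LYPLA2 enzyme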
LYPLA1 counter: counter-screen for PME1 inhibitors: inhibitors of human LYPLA1; recombinant LYPLA1, FP-Rh probe fluorescence polarization; actives 0.16% (n = 320,000); inhibition, % at 5.9 µM;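 active = inhibition above the mean of all tested compounds plus 3 SD, set per campaign, cut at about 14% in these data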;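 note: inhibitors block serine hydrolase probe labeling of LYPLA1 so polarization falls; 0% = enzyme with DMSO and 100% = wells lacking LYPLA1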
Target sequence (O75608 whole entry, looked up): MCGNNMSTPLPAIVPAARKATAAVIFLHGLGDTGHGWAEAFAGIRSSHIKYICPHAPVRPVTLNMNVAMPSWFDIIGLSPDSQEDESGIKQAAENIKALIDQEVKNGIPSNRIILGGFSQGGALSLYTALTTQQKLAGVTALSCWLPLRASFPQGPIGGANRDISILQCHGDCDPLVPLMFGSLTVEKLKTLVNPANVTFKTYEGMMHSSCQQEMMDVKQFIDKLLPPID
An asterisk follows results filed as active; x = no result given. Rows were chosen to be rich in hits. Some 1.8% of all compounds tested hit in one or more screens of this group.

SMILES	PAD4 FP inh	GSTO1 counter	Fam108B counter	PME-1 inh	LYPLA2 counter	LYPLA1 counter
CC(=O)c1ccc(S(=O)(=O)N2CCN(C)CC2)cc1	-5	11	0	2	5	-1
O=C(OCC(=O)c1ccc[nH]1)c1ccc([N+](=O)[O-])cc1	-5	x	x	3	2	-1
Cc1cccc(Nc2nnc(SC/C(O)=C(\C#N)c3nc4ccccc4[nH]3)s2)c1C	-3	3	6	82*	6	0
N#CC1(c2ccccc2)CCC(=O)N1Cc1ccccc1 (centres undefined)	0	-2	1	-1	-5	1
CC(C)c1onc(C(=O)NCc2ccc(F)cc2)c1[N+](=O)[O-]	5	37*	-2	6	6	9
O=C(O)CSC1CC(=O)N(c2ccc(Cl)c(Cl)c2)C1=O (centres undefined)	-5	5	-2	-1	-4	-5
CCC(Sc1nc2ccccc2o1)C(=O)Nc1nnc(C)s1 (centres undefined)	5	44*	1	5	4	3
CCOC(=O)c1sc(Nc2ccc(OCC)cc2)nc1C	1	11	1	3	-2	-2
O=C(N/N=C/c1c[nH]c2ccccc12)c1cc(-c2cccc3ccccc23)n[nH]1	-4	-21	3	28*	-9	-11
COc1ccc2c(c1)OC(O)(C(F)(F)F)CC2=O (centres undefined)	-3	36*	-2	4	-4	-3
COc1cc(/C=C2/CCc3ccccc3C2=O)cc(OC)c1OC	0	-3	-3	9	30*	5
CCCCn1c(N)c(N(CCOC)C(=O)COC(=O)COc2cc(C)c(Cl)cc2C(C)C)c(=O)[nH]c1=O	-6	0	1	1	-4	-1
COc1ccc(N2CCN(C(=O)c3ccc(COc4ccc5c(C)cc(=O)oc5c4)cc3)CC2)cc1	-4	0	9	1	63*	4
CCN(C(=O)C(C)Sc1ccc(S(=O)(=O)N2CCOCC2)cn1)c1ccccc1 (centres undefined)	1	x	x	5	-1	1
O=C(c1ccco1)[C@@H]1[C@@H]2C(=O)N(c3ccccc3)C(=O)[C@@H]2C2c3ccccc3C=CN21 (some centres undefined)	-1	37*	7	3	4	4
C/C(=N\NC(=O)CSCc1ccccc1Cl)c1cc(O)ccc1O	-12	40*	4	5	4	-2
Cc1cccc(NC2=C(NCCO)C(=O)c3ccccc3C2=O)c1	-3	42*	6	19	22	2
NS(=O)(=O)c1ccc(CCNC(=O)c2ccc[nH]c2=S)cc1	-2	4	-2	-4	-2	4
COc1ccc(O)c(/C=N/Nc2nc(C)cc(-c3ccccc3)n2)c1	2	17	6	36*	-22	-14
CCN1/C(=N\N)c2cccc3cccc1c23	-79	-80	-20	-51	-38	-13
C/C(=N\Nc1cc(C(F)(F)F)ccc1Cl)c1ccncc1	-1	0	-1	5	0	-3
Cn1c(=N)n(CC(=O)c2ccc(Br)cc2)c2ccccc21	1	12	17	32*	1	1
O=C(/C=C/c1ccco1)NC(=S)Nc1ccc(N2CCCC2)cc1	1	50*	1	16	13	5
O=C(Nc1ccc(F)cc1)C1CCC(CNc2c(N3CCCCC3)c(=O)c2=O)CC1 (centres undefined)	2	15	4	1	2	4
CC(C)C(=O)N(c1ccc2oc(=O)sc2c1)S(=O)(=O)c1cccs1	15	17	4	2	3	2
SMILES	PAD4 FP inh	GSTO1 counter	Fam108B counter	PME-1 inh	LYPLA2 counter	LYPLA1 counter
O=C(N/N=C/c1c[nH]c2ccccc12)C1CC1(c1ccccc1)c1ccccc1 (centres undefined)	3	-1	12	31*	6	1
COc1ccc(Cl)cc1NC(=O)CN(C)C(=O)c1cn(-c2ccccc2)nc1-c1cccnc1	-1	2	5	-6	3	-3
Cc1cc(C(=O)CSc2nc(N)cc(N)n2)c(C)n1-c1cccc(C(F)(F)F)c1	-14	-9	-1	29*	1	-4
CCCCN(C(=O)CSc1nnc(Nc2ccccc2)s1)c1c(N)n(CCC)c(=O)[nH]c1=O	20*	-4	-11	-2	-11	-4
CCOC(=O)C1=C(CS(=O)(=O)c2ccccc2)NC(=O)NC1c1ccc(OC)c(OC)c1 (centres undefined)	1	1	-1	0	-1	0
O=C(O)COc1ccc(S(=O)(=O)c2ccc(OCC(=O)O)cc2)cc1	3	5	-3	0	3	1
Cc1cccc2sc(NNC(=O)c3cc(=O)c4ccccc4o3)nc12	4	17	4	47*	0	-2
COC/C=C/C1=CC2=CC(=O)C(C)(OC(=O)c3cnc4ccccc4n3)C(=O)C2=CN1C1CCCCC1 (centres undefined)	0	36*	10	3	-3	-5
CCOC(=O)c1ccccc1Nc1cn(C(C)=O)c2ccccc12	-6	-4	3	7	4	-3
Cc1ccn(CCNC(=O)C2CCC(=O)N(CCc3ccc(Cl)cc3)C2)n1 (centres undefined)	-4	-3	-1	-3	-2	-2
C=C1N(C)c2cc([N+](=O)[O-])c(N)cc2C1(C)C	2	36*	3	12	1	2
COc1ccccc1NC(=O)COn1nnc2ccc(S(=O)(=O)N3CCOCC3)cc21	-2	36*	3	-7	5	4
CC1=C(C#N)C(=O)N(C2CCS(=O)(=O)C2)C(=O)/C1=C\c1ccc(C)o1 (centres undefined)	-2	36*	8	-1	0	-1
C[C@]12C(=O)N(c3ccc(F)cc3)C(=O)N1[C@H]1c3ccccc3OC[C@@H]1[C@H]2c1ccccc1	-3	x	x	x	x	x
O=C(Nc1ccc(N2CCOCC2)c(Cl)c1)c1ccc(-n2cnnc2)cc1Cl	-1	-3	4	5	6	4
COc1ccc(OC)c(-c2csc(NC(=O)CSc3ccc(Br)cc3)n2)c1	-1	-3	17	-1	-10	-17
CC1(C)CC(=O)C2=C(C1)N(CCN1CCOCC1)C1=C(C(=O)CC(C)(C)C1)C2c1ccc(Cl)cc1	-2	-6	-6	5	3	-1
COc1ccc(-c2cc(C(=O)Nc3c(C)n(C)n(-c4ccccc4)c3=O)no2)cc1OC	0	-7	1	-5	-4	-2
CC(C)c1onc(C(=O)NCCc2ccccc2)c1[N+](=O)[O-]	-1	37*	2	-1	3	3
COc1ccc(N2C(=O)[C@@H]3[C@H](C2=O)[C@H]2c4ccccc4C=CN2[C@@H]3C(=O)Nc2ccccc2)cc1	-3	22	25*	13	7	1
O=C(CN1CCN(S(=O)(=O)c2ccc(Br)cc2)CC1)N/N=C/c1cc([N+](=O)[O-])ccc1Cl	3	-2	2	27*	-2	-1
Oc1c(C=NCc2ccncc2)sc2ccccc12	16*	4	-4	2	-7	-5
O=C1C2C3C=CC(C2C(=O)N1c1ccccc1O)C1C2C(=O)N(c4ccccc4O)C(=O)C2C31 (centres undefined)	-2	11	1	-6	0	0
Cc1[nH][nH]c(=O)c1C(c1ccc(Br)cc1)c1c(C)[nH][nH]c1=O	-12	16	3	-2	5	3
